PubChem BioAssay (NCATS)
Records with an inconclusive call do not appear. Values without a mark were called inactive. The source made the active and inactive calls. Calls come from the whole dose curve; as a rule, active = well fitted cell-killing curve with a large enough effect; inconclusive = small, poorly fitted or top-dose-only effect, or effect the other way; inactive = no such curve, though single readings can be large or run the other way.

experiment: qHTS of pediatric cancer cell lines to identify multiple opportunities for drug repurposing: Confirmatory screen for SJ-GBM2 cells (AID 1347116); details: SJ-GBM2 glioblastoma cells, viability; series mostly up to 45.9 µM; activity change, negative = cytotoxic: at the top concentration;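 note: 48 hour compound exposure; nearly all actives have a fitted effect of over 60% in size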
Excerpt: Drug repurposing or repositioning has been offered as a strategy for drug development in oncology programs. This approach has special potential for childhood cancers and other rare or orphan diseases, where the expected return on new drug development has been a disincentive to pharmaceuticals.
In this project we exploit the poly-pharmacology of drugs to discover new indications via phenotypic screening of a panel of 19 well-characterized cell lines derived from solid tumors seen in children and adolescents. The goal is to identify approved drugs with previously unrecognized anticancer properties that has the potential to reveal new mechanisms and biological processes involved in carcinogenesis or drug resistance. We employed a titration-based paradigm (quantitative high-throughput screening or qHTS), where all compounds were tested at multiple concentrations for their effect on cell viability. Concentration-response curves (CRCs) were derived directly from the primary screen, and both potency and efficacy values were used to identify compounds with robust bioactivity profiles. We screened the NIH Chemical Genomics Center (NCGC) Pharmaceutical Collection (NPC) and Mechanism Interrogation Plate (MIPE) small molecule collections of approved and investigational compounds against these cell lines; and measured metabolically active cells after 48 hours of compound treatment as a proxy for cell viability.
Assay Submitter: Nathalia J. Martinez, National Center for Advancing Translational Sciences, National Institutes of Health, Rockville, MD, USA; email: natalia.martinez@nih.gov
[1] Shen, M et al. Quantitative high-throughput phenotypic screening of pediatric cancer cell lines identifies multiple opportunities for drug repurposing. Oncotarget 2017 Dec 19;9(4):4758-4772. PMID 29435139.
The cells were obtained from University of North Carolina (UNC), Pediatric Preclinical Testing Program (PPT), and Coriell Institute (CI).
qHTS cell viability assay:
Cells were assayed in growth media at a density of 500-1,000 cells/well. Five microliters of cells were dispensed into 1,536-well, white, solid-bottom, TC-treated plates (Greiner Bio One) using a multidrop dispenser and incubated at 37 degrees C, 5% CO2, under a humidified atmosphere for 5 hours. Twenty-three nanoliters of compounds and controls (neutral control DMSO or positive control bortezomib at final concentration of 2.3 µM) were subsequently transferred by Kalypsys pintool. For primary screens, the MIPE collection was tested at 11-point dilutions (final concentrations range from 0.78 nM to 46 µM) and the NPC collection at 8-point dilutions (final concentrations range from 0.59 nM to 46 µM). Compounds tested in follow-up screens were assayed at 11-point dilutions. Cells were incubated for 48 hours, followed by addition of 3 uL of CellTiter-Glo (Promega). After a 15 min incubation at room temperature, samples were analyzed for luminescence intensity using a ViewLux High-throughput CCD imager equipped with clear filters.
Potency is the fitted concentration of half-maximal effect.

Row | SMILES | Potency | activity change, negative = cytotoxic [%] | outcome
1 | CCC1=C[C@@H]2CN(C1)Cc1c([nH]c3ccccc13)[C@@](C(=O)OC)(c1cc3c(cc1OC)N(C)[C@H]1[C@@](O)(C(=O)OC)[C@H](OC(C)=O)[C@]4(CC)C=CCN5CC[C@]31[C@@H]54)C2 | 0.0522 µM (active) |  | 
2 | Cc1ccc(C(=O)Oc2ccc(C(O)CNC(C)(C)C)cc2OC(=O)c2ccc(C)cc2)cc1 (stereo unspecified) |  | -28.3 | 
3 | Nc1ccc2cc3ccc(N)cc3nc2c1 | 5.85 µM (active) |  | 
4 | CCCCC(CC)CNC(=O)CC(C)OC(=O)CCC(=O)O (stereo unspecified) |  |  | inactive
5 | CCC(=O)O[C@]1(C(=O)COC)[C@@H](C)C[C@H]2[C@@H]3CCC4=CC(=O)C=C[C@]4(C)C3(F)[C@@H](O)C[C@@]21C (stereo partly specified) |  | 7.03 | 
6 | CC(C)(C)CC(=O)OCC(=O)[C@@]1(O)CC[C@H]2[C@@H]3CCC4=CC(=O)C=C[C@]4(C)[C@H]3[C@@H](O)C[C@@]21C |  | -10.3 | 
7 | C[C@]12CCC(=O)C=C1CC[C@@H]1[C@@H]2[C@@H](O)C[C@@]2(C)[C@H]1CC[C@]2(O)C(=O)COC(=O)CCC(=O)O |  |  | inactive
8 | Cc1cc(OCCOCC[N+](C)(C)Cc2ccccc2)ccc1C(C)(C)CC(C)(C)C | 14.7 µM (active) |  | 
9 | O=c1[nH]sc2cc(Cl)ccc12 | 20.8 µM (active) |  | 
10 | C[C@H]1C[C@H]2[C@@H]3CCC4=CC(=O)C=C[C@]4(C)[C@H]3C(=O)C[C@]2(C)[C@@]1(O)C(=O)CO | 4.65 µM (active) |  | 
11 | CCOC(=O)O[C@]1(C(=O)OCCl)CC[C@H]2[C@@H]3CCC4=CC(=O)C=C[C@]4(C)[C@H]3[C@@H](O)C[C@@]21C |  |  | inactive
12 | CC[C@@]1(O)C(=O)OCc2c1cc1n(c2=O)Cc2c-1nc1ccccc1c2/C=N/OC(C)(C)C | 0.0928 µM (active) |  | 
13 | CCCCC(=O)OCC(=O)[C@H]1[C@H](C)C[C@H]2[C@@H]3C[C@H](F)C4=CC(=O)C=C[C@]4(C)[C@@]3(F)[C@@H](O)C[C@@]21C | 20.8 µM (active) |  | 
14 | CCC1(c2cnc[nH]2)Cc2ccccc2C1 |  | 17.7 | 
15 | CO[C@@H]1[C@@H](OC)[C@H](C)[C@@](O)(CC(=O)O)O[C@H]1[C@H](C)[C@H]1O[C@@]2(CC[C@@](C)([C@H]3CC[C@@](C)([C@@H]4O[C@@H]([C@H]5O[C@](C)(O)[C@H](C)C[C@@H]5C)C[C@@H]4OC4C[C@H](OC)[C@@H](OC)[C@H](C)O4)O3)O2)C[C@H](O)[C@H]1C (stereo partly specified) | 7.37 µM (active) |  | 
16 | C[C@H]1C[C@@H]2[C@H]([C@@H](O)C[C@@]3(C)[C@H]2CC[C@]3(O)C(=O)CO)[C@@]2(C)C=CC(=O)C=C12 |  | -20.6 | 
17 | CC(=O)[C@@]1(O)CC[C@H]2[C@@H]3C[C@H](C)C4=CC(=O)CC[C@]4(C)[C@H]3CC[C@@]21C | 1.17 µM (active) |  | 
18 | CC(C)=CCC/C(C)=C/CC/C(C)=C/C(=O)OCC(=O)[C@@]1(O)CC[C@H]2[C@@H]3CCC4=CC(=O)C=C[C@]4(C)[C@H]3[C@@H](O)C[C@@]21C |  | -21.5 | 
19 | CCc1cc2cc(OC)c(OC)cc2c(Cc2ccccc2)n1 |  | -3.14 | 
20 | Nc1c2ccccc2nc2ccccc12 | 3.29 µM (active) |  | 
21 | CN(C)CCN(Cc1ccsc1)c1ccccn1 |  | 10.5 | 
